In PubChem BioAssay (NCATS):
Records with an inconclusive call do not appear. A number with no mark means an inactive call. Activity calls are given as the source filed them. Calls come from the whole dose curve; as a rule, active = well fitted inhibition curve with a large enough effect; inconclusive = small, poorly fitted or top-dose-only effect; inactive = flat fitted curve, though single readings scatter. Where a SMILES comes first, the peptide text is derived from it.

system: Zika virus NS2B-NS3 protease; assay: Primary screen GU AMC qHTS for Zika virus inhibitors (AID 1347154); conditions: Zika NS2B-NS3 unlinked protease, AMC fluorogenic substrate; series mostly up to 54.1 µM; activity change, negative = inhibition: at the top concentration; note: nearly all actives have a fitted effect of over 70% in size;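 for activity change, negative = inhibition: 0% = no-inhibitor control and -100% = no-enzyme control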
Method in brief: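 Unlinked Zika NS2B hydrophilic domain–NS3 protease complex at 25 nM in 10 mM Tris-HCl pH 8.0, 0.01% Tween 20, with an AMC peptide substrate. Fluorescence change (340/450 nm) over 15 min at room temperature, normalized to controls, fitted to 4-parameter Hill.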
Potency is the fitted concentration of half-maximal effect.

| SMILES | activity change, negative = inhibition | Potency |
| --- | --- | --- |
| COc1ccc2nc(SCc3ncc(C)c(OC)c3C)[nH]c2c1 | -0.0847% | – |
| CCCC(CCC)(C(=O)OCC)C(=O)OCC | 8.66% | – |
| CCCCCCn1c(=O)c2c(ncn2C)n(C)c1=O | 5.34% | – |
| O=C(OCC(COC(=O)c1cccnc1)(COC(=O)c1cccnc1)COC(=O)c1cccnc1)c1cccnc1 | -2.77% | – |
| C=CCNc1nc(NCC=C)nc(N2CCN(C(c3ccc(F)cc3)c3ccc(F)cc3)CC2)n1 | -9.88% | – |
| CCCCCCCC(=O)[O-].CCCCCCCC(=O)[O-].[Zn+2] | -10.5% | – |
| Cc1onc(-c2c(Cl)cccc2Cl)c1C(=O)Cl | 1.45% | – |
| COC(=O)CCCCC(CCSS/C(CCO)=C(\C)N(C=O)Cc1cnc(C)nc1N)SC(C)=O (stereo not drawn) | -3.99% | – |
| C[C@H]1NCc2cc(-c3ccc4c(=O)c(C(=O)O)cn(C5CC5)c4c3OC(F)F)ccc21 | -4.99% [at 25.8 µM] | – |
| CC(=O)N[C@@H](CO)C(=O)N[C@@H](CC(=O)O)C(=O)N[C@@H](CCCCN)C(=O)N1CCC[C@H]1C(=O)O (Ac-SDKP-OH) | -4.32% | – |
| C[C@@H](C1=C(CCN(C)C)Cc2ccccc21)c1ccccn1 | – | inactive |
| CCOC(=O)CN1CCCC1=O | -3.73% | – |
| CN1CC(=O)N2[C@H](c3ccc4c(c3)OCO4)c3[nH]c4ccccc4c3C[C@@H]2C1=O | 1.29% | – |
| Nc1ncnc2c1ncn2Cc1c(F)cccc1Cl | -3.98% | – |
| COC(=O)/C=C\C(=O)OC | 3.65% | – |
| O=C(NN1CCCC1)NS(=O)(=O)c1ccc(Cl)cc1 | -4.07% | – |
| COc1ccc2cc(C=O)ccc2c1 | – | 31.6 µM (active) |
| CC(C)(C)C(O)/C=C/c1ccc2c(c1)OCO2 (stereo not drawn) | 0.119% | – |
